Test in all cases: DAPPL (digital affinity profiling via proximity ligation, sequencing); 10 mM Tris-HCl pH 7.5, 50 mM NaCl, 1 mM DTT, 4% glycerol, room temperature, 30 min; GST-TFs on glutathione beads, 16-mer random dsDNA library, 0.1% formaldehyde crosslink after washing; high values mean tight binding
One assay has as its target T1, FEV (Homo sapiens, UniProt Q99581 1-238).
T1 sequence: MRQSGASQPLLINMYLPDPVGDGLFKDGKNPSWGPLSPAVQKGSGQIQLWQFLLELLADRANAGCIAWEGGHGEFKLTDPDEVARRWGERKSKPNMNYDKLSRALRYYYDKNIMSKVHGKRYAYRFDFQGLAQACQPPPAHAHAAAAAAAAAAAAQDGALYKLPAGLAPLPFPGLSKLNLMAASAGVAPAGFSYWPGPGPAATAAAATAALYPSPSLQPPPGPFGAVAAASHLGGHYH
To be noted: protein: recombinant; tags: N-terminal GST; dsDNA, one strand shown. The procedure, abridged: (§1)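 Human transcription factors fused to GST were expressed in yeast, captured on glutathione beads, given DNA barcodes and pooled with a GST-only negative control. Pools were incubated with 200 nmole of a 16-mer random double-stranded DNA library in Tris/NaCl/DTT/glycerol buffer at room temperature for 30 min. They were then washed, crosslinked with 0.1% formaldehyde, proximity-ligated (BsaI/T4 ligase, 1 h, 37 °C), PCR-amplified and sequenced on an Illumina NextSeq500. Binding signal is each 6-mer's read frequency for a factor divided by its frequency for the GST control.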

The target in another assay is ETV5 (Homo sapiens, UniProt P41161 1-510). Particulars: protein: recombinant; tags: N-terminal GST; dsDNA, one strand shown. The gist of the method: as §1
A further assay deals with HSF1 (Homo sapiens, UniProt Q00613 1-529). To be noted: protein: recombinant; tags: N-terminal GST; chain copies: 3; dsDNA, one strand shown. The procedure, abridged: as §1
The next assay addresses T2, SPIC (Homo sapiens, UniProt Q8N5J4 1-248).
T2 sequence: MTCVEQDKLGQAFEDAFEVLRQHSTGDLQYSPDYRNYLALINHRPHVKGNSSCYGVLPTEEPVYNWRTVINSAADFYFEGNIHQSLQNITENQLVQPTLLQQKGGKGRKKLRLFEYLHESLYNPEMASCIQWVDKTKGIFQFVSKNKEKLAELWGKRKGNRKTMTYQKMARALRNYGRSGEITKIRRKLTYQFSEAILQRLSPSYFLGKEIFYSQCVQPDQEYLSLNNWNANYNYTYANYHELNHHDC
Particulars: protein: recombinant; tags: N-terminal GST; dsDNA, one strand shown. The gist of the method:
as §1

The target in a further assay is ELF4 (Homo sapiens, UniProt Q99607 1-663). Particulars: protein: recombinant; tags: N-terminal GST; dsDNA, one strand shown. The procedure, abridged:
as §1

In another assay the target is T3, ELK4 (Homo sapiens, UniProt P28324-2 1-405).
T3 sequence: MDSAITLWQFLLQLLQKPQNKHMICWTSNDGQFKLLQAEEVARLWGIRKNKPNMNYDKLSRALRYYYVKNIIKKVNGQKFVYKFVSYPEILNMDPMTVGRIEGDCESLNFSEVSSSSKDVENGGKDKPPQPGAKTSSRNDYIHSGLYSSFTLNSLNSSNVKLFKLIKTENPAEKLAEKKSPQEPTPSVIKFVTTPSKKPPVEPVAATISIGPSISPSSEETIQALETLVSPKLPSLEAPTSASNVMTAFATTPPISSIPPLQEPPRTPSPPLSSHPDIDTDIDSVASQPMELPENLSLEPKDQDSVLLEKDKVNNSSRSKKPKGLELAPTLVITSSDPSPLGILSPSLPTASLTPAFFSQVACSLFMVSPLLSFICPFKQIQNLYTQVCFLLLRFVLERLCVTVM
Particulars: protein: recombinant; tags: N-terminal GST; dsDNA, one strand shown. The gist of the method: as §1

The target in a further assay is T4, ETV2 (Homo sapiens, UniProt O00321 1-342).
T4 sequence: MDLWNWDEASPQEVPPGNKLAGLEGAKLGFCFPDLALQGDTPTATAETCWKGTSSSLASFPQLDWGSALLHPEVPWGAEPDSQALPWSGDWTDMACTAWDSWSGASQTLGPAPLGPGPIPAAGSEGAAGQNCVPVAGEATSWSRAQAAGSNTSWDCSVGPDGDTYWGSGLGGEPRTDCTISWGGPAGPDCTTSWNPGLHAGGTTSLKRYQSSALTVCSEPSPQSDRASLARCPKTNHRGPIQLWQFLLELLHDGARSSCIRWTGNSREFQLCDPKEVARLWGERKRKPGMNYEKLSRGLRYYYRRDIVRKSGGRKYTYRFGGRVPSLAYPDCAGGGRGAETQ
Particulars: protein: recombinant; tags: N-terminal GST; dsDNA, one strand shown. The procedure, abridged: as §1

The next assay deals with T5, ELF3 (Homo sapiens, UniProt P78545 1-371).
T5 sequence: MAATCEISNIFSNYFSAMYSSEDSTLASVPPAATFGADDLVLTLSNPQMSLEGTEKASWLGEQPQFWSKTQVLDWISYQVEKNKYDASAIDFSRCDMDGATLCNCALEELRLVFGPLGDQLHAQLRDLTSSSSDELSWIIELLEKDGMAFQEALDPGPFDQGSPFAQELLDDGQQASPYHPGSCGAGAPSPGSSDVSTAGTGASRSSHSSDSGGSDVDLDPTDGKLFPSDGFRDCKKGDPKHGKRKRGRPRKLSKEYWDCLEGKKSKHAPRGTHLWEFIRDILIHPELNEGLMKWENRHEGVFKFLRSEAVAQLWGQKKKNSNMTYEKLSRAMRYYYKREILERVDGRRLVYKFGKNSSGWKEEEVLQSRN
To be noted: protein: recombinant; tags: N-terminal GST; dsDNA, one strand shown. The gist of the method: as §1

The target of another assay is CRX (Homo sapiens, UniProt O43186 1-299). Particulars: protein: recombinant; tags: N-terminal GST; dsDNA, one strand shown. The gist of the method:
as §1

In a further assay the target is ETV1 (Homo sapiens, UniProt P50549 1-477). Particulars: protein: recombinant; tags: N-terminal GST; dsDNA, one strand shown. The procedure, abridged: as §1
The target of the next assay is T6, ERF (Homo sapiens, UniProt P50548 1-548).
T6 sequence: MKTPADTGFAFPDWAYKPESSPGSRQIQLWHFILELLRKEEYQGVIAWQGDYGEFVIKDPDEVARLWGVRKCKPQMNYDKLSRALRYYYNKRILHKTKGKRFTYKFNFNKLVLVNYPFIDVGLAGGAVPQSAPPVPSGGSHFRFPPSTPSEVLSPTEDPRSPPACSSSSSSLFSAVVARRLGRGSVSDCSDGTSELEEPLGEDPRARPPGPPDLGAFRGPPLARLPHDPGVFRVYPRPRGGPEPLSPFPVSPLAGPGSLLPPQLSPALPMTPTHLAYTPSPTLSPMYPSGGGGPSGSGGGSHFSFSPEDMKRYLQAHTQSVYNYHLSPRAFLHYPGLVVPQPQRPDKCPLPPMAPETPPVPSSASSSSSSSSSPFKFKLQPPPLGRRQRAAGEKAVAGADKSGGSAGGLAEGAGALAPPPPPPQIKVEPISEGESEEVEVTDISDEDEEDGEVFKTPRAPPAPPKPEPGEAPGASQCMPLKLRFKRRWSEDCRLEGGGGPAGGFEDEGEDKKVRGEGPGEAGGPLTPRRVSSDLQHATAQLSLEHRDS
Particulars: protein: recombinant; tags: N-terminal GST; dsDNA, one strand shown. The procedure, abridged:
as §1

In another assay the target is T7, ETV3L (Homo sapiens, UniProt Q6ZN32 1-361).
T7 sequence: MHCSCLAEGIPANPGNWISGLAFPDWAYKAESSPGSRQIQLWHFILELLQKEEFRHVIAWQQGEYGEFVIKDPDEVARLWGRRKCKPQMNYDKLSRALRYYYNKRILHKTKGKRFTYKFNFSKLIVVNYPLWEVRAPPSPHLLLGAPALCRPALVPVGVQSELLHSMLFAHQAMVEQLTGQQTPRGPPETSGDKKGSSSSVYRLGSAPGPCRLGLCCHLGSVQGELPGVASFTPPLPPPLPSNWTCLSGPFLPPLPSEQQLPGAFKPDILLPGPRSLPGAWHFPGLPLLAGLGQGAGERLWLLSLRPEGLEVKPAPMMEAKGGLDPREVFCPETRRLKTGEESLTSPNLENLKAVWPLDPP
To be noted: protein: recombinant; tags: N-terminal GST; dsDNA, one strand shown. The gist of the method:
as §1

Another assay has as its target T8, ETS2 (Homo sapiens, UniProt P15036 1-469).
T8 sequence: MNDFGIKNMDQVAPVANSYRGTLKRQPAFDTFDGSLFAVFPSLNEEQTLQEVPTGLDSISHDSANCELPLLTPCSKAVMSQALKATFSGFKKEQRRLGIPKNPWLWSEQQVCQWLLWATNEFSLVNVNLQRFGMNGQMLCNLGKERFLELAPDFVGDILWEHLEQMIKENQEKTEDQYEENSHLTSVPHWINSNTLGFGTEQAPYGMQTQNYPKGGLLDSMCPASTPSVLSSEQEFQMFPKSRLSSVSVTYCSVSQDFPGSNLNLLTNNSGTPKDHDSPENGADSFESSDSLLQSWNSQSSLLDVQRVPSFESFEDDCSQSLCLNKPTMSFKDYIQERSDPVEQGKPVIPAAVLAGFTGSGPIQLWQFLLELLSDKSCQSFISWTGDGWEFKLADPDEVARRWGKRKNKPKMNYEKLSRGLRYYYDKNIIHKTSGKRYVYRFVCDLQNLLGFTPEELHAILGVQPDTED
Particulars: protein: recombinant; tags: N-terminal GST; dsDNA, one strand shown. The procedure, abridged: as §1

The next assay addresses T9, SPDEF (Homo sapiens, UniProt O95238 1-335).
T9 sequence: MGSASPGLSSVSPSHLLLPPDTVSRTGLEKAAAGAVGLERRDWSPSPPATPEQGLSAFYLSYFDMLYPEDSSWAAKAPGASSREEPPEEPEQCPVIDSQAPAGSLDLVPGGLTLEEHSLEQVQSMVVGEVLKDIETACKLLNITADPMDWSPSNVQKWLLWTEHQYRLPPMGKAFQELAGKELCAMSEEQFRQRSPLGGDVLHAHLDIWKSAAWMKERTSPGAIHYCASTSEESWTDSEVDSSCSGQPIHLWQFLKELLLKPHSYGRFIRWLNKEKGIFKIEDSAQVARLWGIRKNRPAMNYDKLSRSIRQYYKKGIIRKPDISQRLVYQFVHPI
Particulars: protein: recombinant; tags: N-terminal GST; dsDNA, one strand shown. The gist of the method: as §1

The next assay concerns the target T10, ETV7 (Homo sapiens, UniProt Q9Y603 1-341).
T10 sequence: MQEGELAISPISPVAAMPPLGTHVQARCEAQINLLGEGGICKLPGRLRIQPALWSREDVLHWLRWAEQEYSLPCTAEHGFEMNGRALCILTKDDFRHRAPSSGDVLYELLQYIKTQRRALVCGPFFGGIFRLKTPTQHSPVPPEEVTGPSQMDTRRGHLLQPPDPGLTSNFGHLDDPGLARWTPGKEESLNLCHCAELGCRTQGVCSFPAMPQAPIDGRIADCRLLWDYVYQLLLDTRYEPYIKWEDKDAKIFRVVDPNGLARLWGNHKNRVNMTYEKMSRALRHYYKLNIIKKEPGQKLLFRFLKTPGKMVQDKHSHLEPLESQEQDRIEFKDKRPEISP
To be noted: protein: recombinant; tags: N-terminal GST; dsDNA, one strand shown. The procedure, abridged: as §1

A further assay has as its target T11, ELF5 (Homo sapiens, UniProt Q9UKW6-2 1-255).
T11 sequence: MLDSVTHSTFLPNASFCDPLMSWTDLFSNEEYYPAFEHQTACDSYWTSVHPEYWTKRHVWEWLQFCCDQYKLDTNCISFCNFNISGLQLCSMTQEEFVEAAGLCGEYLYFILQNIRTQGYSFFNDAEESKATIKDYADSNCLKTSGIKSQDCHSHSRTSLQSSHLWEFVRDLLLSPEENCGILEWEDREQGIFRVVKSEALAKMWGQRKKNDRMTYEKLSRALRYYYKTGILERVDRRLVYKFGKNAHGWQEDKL
To be noted: protein: recombinant; tags: N-terminal GST; dsDNA, one strand shown. The procedure, abridged: as §1

The next assay has as its target T12, ETV3 (Homo sapiens, UniProt P41162-2 1-143).
T12 sequence: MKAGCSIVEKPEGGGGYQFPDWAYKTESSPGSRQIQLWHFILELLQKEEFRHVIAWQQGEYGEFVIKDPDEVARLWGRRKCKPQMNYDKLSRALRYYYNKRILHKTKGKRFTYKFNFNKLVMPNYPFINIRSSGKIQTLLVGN
Particulars: protein: recombinant; tags: N-terminal GST; dsDNA, one strand shown. The procedure, abridged:
as §1

A further assay deals with ETV6 (Homo sapiens, UniProt P41212 1-452). To be noted: protein: recombinant; tags: N-terminal GST; dsDNA, one strand shown. The procedure, abridged:
as §1

Sequence of ETV6 (P41212 whole entry): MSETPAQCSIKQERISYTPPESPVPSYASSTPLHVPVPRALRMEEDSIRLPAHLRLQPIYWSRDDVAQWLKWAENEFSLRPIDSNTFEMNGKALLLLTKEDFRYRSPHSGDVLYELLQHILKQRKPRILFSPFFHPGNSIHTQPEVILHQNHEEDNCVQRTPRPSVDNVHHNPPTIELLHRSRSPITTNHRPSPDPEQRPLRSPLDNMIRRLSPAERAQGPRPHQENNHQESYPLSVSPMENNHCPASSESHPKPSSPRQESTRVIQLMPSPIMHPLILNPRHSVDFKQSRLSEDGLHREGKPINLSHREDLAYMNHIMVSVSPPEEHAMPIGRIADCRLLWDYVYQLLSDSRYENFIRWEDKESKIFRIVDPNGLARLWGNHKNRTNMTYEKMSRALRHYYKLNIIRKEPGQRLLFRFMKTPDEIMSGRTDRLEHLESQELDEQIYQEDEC
Sequence of HSF1 (Q00613 whole entry): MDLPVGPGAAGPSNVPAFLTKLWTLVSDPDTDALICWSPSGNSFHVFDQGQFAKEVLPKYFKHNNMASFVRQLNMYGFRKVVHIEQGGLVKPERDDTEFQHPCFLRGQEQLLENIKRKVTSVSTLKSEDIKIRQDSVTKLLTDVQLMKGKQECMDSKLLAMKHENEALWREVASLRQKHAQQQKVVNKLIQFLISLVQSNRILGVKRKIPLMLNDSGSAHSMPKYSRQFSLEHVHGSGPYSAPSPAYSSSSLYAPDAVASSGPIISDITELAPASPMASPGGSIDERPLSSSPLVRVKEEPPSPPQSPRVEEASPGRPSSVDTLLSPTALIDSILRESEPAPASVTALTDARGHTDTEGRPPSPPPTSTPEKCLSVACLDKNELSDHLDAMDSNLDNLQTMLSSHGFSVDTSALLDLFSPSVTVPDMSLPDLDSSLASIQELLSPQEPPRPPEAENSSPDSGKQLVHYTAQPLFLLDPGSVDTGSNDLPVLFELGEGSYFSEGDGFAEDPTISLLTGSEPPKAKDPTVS
Sequence of ETV1 (P50549 whole entry): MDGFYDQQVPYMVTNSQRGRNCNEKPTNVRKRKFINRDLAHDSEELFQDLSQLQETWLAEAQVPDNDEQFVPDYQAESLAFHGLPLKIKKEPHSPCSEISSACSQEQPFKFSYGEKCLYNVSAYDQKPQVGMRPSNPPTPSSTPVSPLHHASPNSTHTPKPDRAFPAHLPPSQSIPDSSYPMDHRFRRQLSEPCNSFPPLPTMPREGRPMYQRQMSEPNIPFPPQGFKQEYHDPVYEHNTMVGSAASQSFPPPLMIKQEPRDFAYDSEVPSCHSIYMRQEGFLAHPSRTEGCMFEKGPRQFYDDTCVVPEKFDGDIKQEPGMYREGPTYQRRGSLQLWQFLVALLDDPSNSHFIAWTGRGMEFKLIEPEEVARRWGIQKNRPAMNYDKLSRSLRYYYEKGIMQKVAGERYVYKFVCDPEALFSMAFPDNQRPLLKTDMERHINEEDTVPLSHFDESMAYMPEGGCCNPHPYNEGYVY
Sequence of ETV5 (P41161 whole entry): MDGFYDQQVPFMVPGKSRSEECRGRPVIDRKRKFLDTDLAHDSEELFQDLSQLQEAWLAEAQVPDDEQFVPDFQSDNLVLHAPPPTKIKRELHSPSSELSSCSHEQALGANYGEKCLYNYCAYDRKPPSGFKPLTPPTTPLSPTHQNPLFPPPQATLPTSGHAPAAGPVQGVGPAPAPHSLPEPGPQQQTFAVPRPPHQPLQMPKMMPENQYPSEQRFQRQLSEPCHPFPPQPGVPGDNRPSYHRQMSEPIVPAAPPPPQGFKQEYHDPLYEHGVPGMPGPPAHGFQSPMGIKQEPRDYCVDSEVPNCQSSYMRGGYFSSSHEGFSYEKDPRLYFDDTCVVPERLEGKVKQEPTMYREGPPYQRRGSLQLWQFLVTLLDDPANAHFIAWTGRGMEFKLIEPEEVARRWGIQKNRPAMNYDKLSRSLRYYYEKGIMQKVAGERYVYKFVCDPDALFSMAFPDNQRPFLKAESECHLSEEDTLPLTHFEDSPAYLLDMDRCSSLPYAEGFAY
Sequence of ELF4 (Q99607 whole entry): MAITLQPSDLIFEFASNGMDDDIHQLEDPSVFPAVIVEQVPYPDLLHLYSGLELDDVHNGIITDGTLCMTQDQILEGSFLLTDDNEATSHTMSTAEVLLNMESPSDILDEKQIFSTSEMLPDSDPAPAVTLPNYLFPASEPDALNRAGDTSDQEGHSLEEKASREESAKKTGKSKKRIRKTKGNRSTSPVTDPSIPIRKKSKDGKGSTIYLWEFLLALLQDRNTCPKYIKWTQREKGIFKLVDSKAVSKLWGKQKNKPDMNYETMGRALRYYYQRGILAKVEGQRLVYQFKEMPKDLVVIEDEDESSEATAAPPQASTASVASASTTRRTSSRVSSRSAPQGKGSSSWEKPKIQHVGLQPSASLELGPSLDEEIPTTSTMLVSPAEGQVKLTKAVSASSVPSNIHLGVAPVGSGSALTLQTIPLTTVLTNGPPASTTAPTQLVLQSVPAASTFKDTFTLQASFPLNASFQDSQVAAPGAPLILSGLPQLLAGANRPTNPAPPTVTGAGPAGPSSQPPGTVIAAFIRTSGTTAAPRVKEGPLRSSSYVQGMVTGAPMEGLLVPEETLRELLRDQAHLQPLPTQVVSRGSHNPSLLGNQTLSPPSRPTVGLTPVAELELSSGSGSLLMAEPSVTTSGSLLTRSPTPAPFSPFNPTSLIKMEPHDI
Sequence of CRX (O43186 whole entry): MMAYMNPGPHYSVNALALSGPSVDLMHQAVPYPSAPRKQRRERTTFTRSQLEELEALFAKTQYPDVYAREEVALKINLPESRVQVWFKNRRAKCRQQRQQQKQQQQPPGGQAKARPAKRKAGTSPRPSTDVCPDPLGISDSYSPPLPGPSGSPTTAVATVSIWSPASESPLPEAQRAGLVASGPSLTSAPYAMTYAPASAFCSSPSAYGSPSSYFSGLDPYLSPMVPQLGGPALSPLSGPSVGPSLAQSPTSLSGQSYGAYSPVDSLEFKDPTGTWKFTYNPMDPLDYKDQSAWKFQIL

Regarding TCTACC, the binding signal with FEV was 1.52 fold enrichment (6-mer frequency, TF over GST control); in the assay with ETV5, 1.52 fold enrichment (6-mer frequency, TF over GST control); with HSF1, 1.67 fold enrichment (6-mer frequency, TF over GST control); with SPIC it was 1.53 fold enrichment (6-mer frequency, TF over GST control); with ELF4, 1.56 fold enrichment (6-mer frequency, TF over GST control); with ELK4 it was 1.48 fold enrichment (6-mer frequency, TF over GST control). The binding signal with ETV2 is 1.39 fold enrichment (6-mer frequency, TF over GST control); with ELF3 it was 1.53 fold enrichment (6-mer frequency, TF over GST control); with CRX, 1.44 fold enrichment (6-mer frequency, TF over GST control); with ETV1, 1.57 fold enrichment (6-mer frequency, TF over GST control); with ERF, 1.73 fold enrichment (6-mer frequency, TF over GST control); with ETV3L, 1.78 fold enrichment (6-mer frequency, TF over GST control). Further, the binding signal with ETS2 is 1.6 fold enrichment (6-mer frequency, TF over GST control); with SPDEF, 1.6 fold enrichment (6-mer frequency, TF over GST control); with ETV7, 1.44 fold enrichment (6-mer frequency, TF over GST control); with ELF5, 1.61 fold enrichment (6-mer frequency, TF over GST control); with ETV3, 1.52 fold enrichment (6-mer frequency, TF over GST control); with ETV6 it was 1.54 fold enrichment (6-mer frequency, TF over GST control).

These data come from PMC7862700, “An all-to-all approach to the identification of sequence-specific readers for epigenetic DNA modifications on cytosine”.
